The text below walks through data of article PMC12136788.

The chains are these.
T1: UNK ZnF1-3 (human, UniProt Q9C0B0 31-174)
T1 sequence: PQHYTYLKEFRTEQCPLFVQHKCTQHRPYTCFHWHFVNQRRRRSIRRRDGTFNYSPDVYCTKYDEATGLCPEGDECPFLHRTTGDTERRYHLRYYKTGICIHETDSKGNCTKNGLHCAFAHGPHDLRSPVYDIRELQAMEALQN

B1: chr3:10015032:10015033:+_ENSMUSG00000027533_ENSMUST00000029046|mus_mus|mus_mus_mus_hu_True|1_28 (ssRNA)
RNA: GGGAGUUCUACAGUCCGACGAUCGUUUUUACCAUCACAAGUGAUGAUACAAUCUGGCUUGGCCAUUGCGCCCAUUUUUCGCAAAGCUAUUCCCACUCCUAGCUCCUUCAUGUACUCAUCAAAGCCUUUGCUGUCCAUCAGGCGCAACAGAGGAUUGAGCAUCA
B2: chr7:151048522:151048523:+_ENSG00000013374_ENST00000566856|hu_mus|hu_hu_hu_mus_True|18_78 (ssRNA)
RNA: GGGAGUUCUACAGUCCGACGAUCCUGUUUCUUAUUUAUUACGAUCUUGAUGUAAUUUUCUUGAAGUCCGAAAGUUUCAGCUAUUUGACACCUCAGGUCUCUACCAGUGACAUGCAAUCGGGUCUCCAACAAGCUUUUCUUAUCCAACAGAGGAUUGAGCAUCA
B3: chr11:46405157:46405158:+_ENSG00000110492_ENST00000395566|hu_hu|hu_hu_hu_mus_False|1_98 (ssRNA)
RNA: GGGAGUUCUACAGUCCGACGAUCCCCUCCCCACUUUGGCUGGGGAGUGUGGGCGUGAGAGGACAGGCGUGAUUGACAGAGCUGACAGGAAGACAAAAGGCACUGGUGGGUUAUAUCUUGGGCCUGUGGGAGAGGAGGCGUGGGCAACAGAGGAUUGAGCAUCA
B4: chr19:7991675:7991676:-_ENSG00000104980_ENST00000595831|hu_hu|FALSE|FALSE (ssRNA)
RNA: GGGAGUUCUACAGUCCGACGAUCCCAAAUCUCAGGCUUAUGCACAAGAUGGAAGAGCACUGUUAAAAUUAAAAAAUGGACCUAAAGUGGCUUGGCUGACGUGGCUAGCGGGCCACUGAGCCGCGGGUCCCGGGUCCCACCCUGCAACAGAGGAUUGAGCAUCA
B5: chr7:54825262:54825263:-_ENSG00000132432_ENST00000352861|hu_hu|motif|central (ssRNA)
RNA: GGGAGUUCUACAGUCCGACGAUCCCGACUUGGCUCAACAAACUGCAUUACCUGAUCCAUGACUGCCUACCCAACCGACACCGGAAAUGCCAGGGACACGUAGCACUGGAGCUUGCUGAUGGAGGCCCACCGGAACCGGAAUCCCAACAGAGGAUUGAGCAUCA
B6: 193332725_193333477_540_CDS_ENSG00000198836_ENST00000392438|human|control|control (ssRNA)
RNA: GGGAGUUCUACAGUCCGACGAUCCCACUGAUCAAAAGUCUUUUUGGCUGUGUAGCCACCCCCAACAGCCGAUCCUAGUAUGAGAUAGCGAAGUUUUAAGAGUCUCGUAGCUAAUCUUGCUGGCCAAAAAUUCCUGCGAGGCUGCAACAGAGGAUUGAGCAUCA
B7: chr19:7991675:7991676:-_ENSG00000104980_ENST00000595831|hu_hu|motif|central (ssRNA)
RNA: B4 RNA with U82G, A83G
B8: chr9:100883651:100883652:-_ENSG00000106789_ENST00000375077|hu_mus|FALSE|FALSE (ssRNA)
RNA: GGGAGUUCUACAGUCCGACGAUCUCCCAAGGCAAGAAGGAAGGAGCCGAGGGCGGCUUUGCUGCUUGGGUGGUCACUGUGUCAGGGGGCAGUGUUGCUCCAUUAGCCCAAGAACAUAAAAACAUAAUCUUAAAAAAAUAUGACCAACAGAGGAUUGAGCAUCA
B9: chr1:129704038:129704039:+_ENSMUSG00000026349_ENSMUST00000027587|mus_mus|FALSE|FALSE (ssRNA)
RNA: GGGAGUUCUACAGUCCGACGAUCAGGCCAAAGCUGCCCUCCAAGUGUCGGUUGGCCUGCAUUAAUUACAGCUGUGCCUGCACACUUGUCUCAACAUCAAGUACUGAGGGAAAACGGGAAUGCACUCUGCCUCUGGUCAGUACACAACAGAGGAUUGAGCAUCA
B10: chr10:110404880:110404881:-_ENSMUSG00000035798_ENSMUST00000041723|mus_hu|motif|central (ssRNA)
RNA: GGGAGUUCUACAGUCCGACGAUCGUUUUUGUGAUACUUGUCACCAAGGUUAACUGAAACAUUGAAUGUUAAAAGCAAUCGGGUUGGAUCCACACUAUGUGUUCUAUAUGCUGCCCACAUUAAAGGCGUCAUUCCAUUCUGAUCCAACAGAGGAUUGAGCAUCA
B11: 23688267_23688387_1410_3pUTR_ENSMUSG00000048439_ENSMUST00000049887|mouse|control|control (ssRNA)
RNA: GGGAGUUCUACAGUCCGACGAUCUGAAUUUGUGGUGUUCUGCUGCUCAGCUUCCCAGACUGUAGGCAUGCAGGACAUGCCUGGCUAAGGCAUUCUUUCUGUAUUUAAACCUGACCUUUAUACAGUCAGAAGCUCGACCGGUGGCAACAGAGGAUUGAGCAUCA
B12: chr2:228221723:228221724:+_ENSG00000168958_ENST00000354503|hu_mus|FALSE|FALSE (ssRNA)
RNA: GGGAGUUCUACAGUCCGACGAUCGACCAUUUCUCUUUUAGCACGCUCUUUAUUCUCCUCUUCCAGAAGUUGGAGACGUCUAUUUAAUUUGAUUAUCUGACGUCUUAAUGAAGCUGCAUCUACCACAGUCAUGUCAUCUGAAGCCAACAGAGGAUUGAGCAUCA
B13: 60766941_60767061_3855_CDS_ENSG00000011028_ENST00000303375|human|control|control (ssRNA)
RNA: GGGAGUUCUACAGUCCGACGAUCGAAGGCCUGGGUGUAGGGGUCGGGCACGUAGGCCAGGCUGGCAUUGCGGCUCUCACACAGCAGGAGGGCAUCGUGCCAGCGCAGCGGCUUCUGAAGCAGCCGGAAGGUGCCGUUGAGGUACAACAGAGGAUUGAGCAUCA
B14: chr3:196311055:196311056:+_ENSG00000174013_ENST00000440469|hu_hu|FALSE|FALSE (ssRNA)
RNA: GGGAGUUCUACAGUCCGACGAUCGACCUUUGGAAGUCCUCUAAAAGCAACCCCCAGGAACUCAUAUCCACGUUCAAAAGCUAAAGUCUUAUCUUCCAUGUCCAAGAUGACUCGAAUUCUUUCUCCUAUCUGAUAUUUUGGUGCCAACAGAGGAUUGAGCAUCA
B15: chr2:140009677:140009678:+_ENSMUSG00000027384_ENSMUST00000044825|mus_mus|FALSE|FALSE (ssRNA)
RNA: GGGAGUUCUACAGUCCGACGAUCGCUGCUAACCACCAGGUCAAACGUGUUUUCUUGGAAGGGAAGGAAUUCUUCAUCAGCUAAAAUAUUCACAGUAGGAAUAUCUGUUUCUAAAGAAUUUUUCAAAGCAUGCUCUGCAAUGUCCAACAGAGGAUUGAGCAUCA
B16: chrX:71549762:71549763:+_ENSMUSG00000019087_ENSMUST00000019231|mus_mus|mus_mus_mus_hu_False|28_88 (ssRNA)
RNA: GGGAGUUCUACAGUCCGACGAUCAAACCCGUGUACUUCUUAUUGUUACAUCACCCCCACCAGAAAACGAUAACGACAGCCAAGCAGGACAGACAGUUAAGUAGUACUUCCACACCUCCAAACUCAGGGAGCCCUAUAACCUUACAACAGAGGAUUGAGCAUCA
B17: 112506700_112506820_3235_3pUTR_ENSMUSG00000032727_ENSMUST00000109272|mouse|control|control (ssRNA)
RNA: GGGAGUUCUACAGUCCGACGAUCAAUAAAUACCCUCCCGUCCAGUCACUAGGACCACUACCUCCUACCUACUCUUCAGCACGACCUUGAAGCGACUCACACUUAUAAACAGCAACACAACUAGGAAAAUAAAAAAAAAAAUCACAACAGAGGAUUGAGCAUCA
B18: chr1:32661602:32661603:+_ENSG00000084652_ENST00000373610|hu_hu|FALSE|FALSE (ssRNA)
RNA: GGGAGUUCUACAGUCCGACGAUCCAGCAUCCCUCUUCCUUGGAAGGUCCUCAAUACAAACACUGUCAUGUGCAAAAAAAAAAGAAAAAGAAAAAAAAAAAAAAAGAAAAAGAAAUAAAGAAAAAAACACCUUCAGAAAUAAUCCAACAGAGGAUUGAGCAUCA
B19: 32740819_32743422_11525_CDS_ENSG00000115760_ENST00000421745|human|control|control (ssRNA)
RNA: GGGAGUUCUACAGUCCGACGAUCCAGCAUCAACUGUAAAAAUAAUCUUCGUAUAAACCCUGAAAUGUUCCCAGAUGUUGGAAGGUUCCCUCUUUGAGGAGAUGUCUGAAAUAGUUCACAAAGAACCUGUGCCAUCAGCUUUUGCAACAGAGGAUUGAGCAUCA
B20: chrX:71549762:71549763:+_ENSMUSG00000019087_ENSMUST00000019231|mus_mus|mus_mus_mus_hu_False|28_98 (ssRNA)
RNA: GGGAGUUCUACAGUCCGACGAUCAAACCCGUGUACUCACUCUUAACAGCACAACAUCACCAGAAAACGAUAACGACAGCCAAGCAGGACAGACAGUUAAGUAGUACUUCCACACCUCCAAACUCAGGGAGCCCUAUAACCUUACAACAGAGGAUUGAGCAUCA
B21: chr3:41266445:41266446:+_ENSG00000168036_ENST00000349496|perfect_dup|FALSE|FALSE (ssRNA)
RNA: GGGAGUUCUACAGUCCGACGAUCCAUAGCAGCUCGUACCCUCUGAGCUCGAGUCAUUGCAUACUGUCCAUCAAUAUCAGCUACUUGUUCUUGAGUGAAGGACUGAGAAAAUCCCUGUUCCCACUCAUACAGGACUUGGGAGGUCAACAGAGGAUUGAGCAUCA
B22: chrX:140365796:140365797:-_ENSMUSG00000031285_ENSMUST00000033642|mus_mus|mus_mus_mus_hu_False|28_108 (ssRNA)
RNA: GGGAGUUCUACAGUCCGACGAUCCUUCUCAUUACUUAGUGCCUGCAAGGUUCUGGUUCGGUAGAAGCUACAGUGGGCGCUGUGAGUGGGGCUAGGCAACCCAUUCAUCCGUGACCCUCGCAUGUUCCUGGAUGUCUUAUCUCUCAACAGAGGAUUGAGCAUCA

Substitutions are numbered along the chain they refer to. Over roughly 24,000 sequences, “enrichment r” has its median near 0.99; the highest 2% begin near 3.7. The sample as a whole holds a higher share of the highest values than the screen did.

In the assay the target is T1, UNK ZnF1-3. Description: nsRBNS (natural sequence RNA bind-n-seq); RBNS binding buffer (assumed for nsRBNS): 25 mM Tris pH 7.5, 150 mM KCl, 3 mM MgCl2, 0.01% Triton X-100, 500 ug/ml BSA, 20 U/ml SUPERase-In, 4 C; UNK is unkempt and MSI1 is Musashi-1; names of the RNAs are library labels; protein concentration not given here; high values mean tight binding.
B1 displayed a binding signal of 0.662 enrichment R.
In turn, B2 showed a binding signal of 0.639 enrichment R.
With B3 the figure was 2.22 enrichment R; with B4, 4.68 enrichment R.
With B5, the binding signal came to 1.13 enrichment R.
As for B6, the binding signal was determined as 1.11 enrichment R.
With B7 the figure was 3.81 enrichment R; with B8, 2.88 enrichment R.
With B9 the figure was 0.746 enrichment R.
In turn, B10 yielded a binding signal of 0.601 enrichment R.
The figure for B11 is 0.457 enrichment R; for B12 it is 0.795 enrichment R; for B13 it is 0.939 enrichment R.
On to B14, for which the binding signal was determined as 1.13 enrichment R.
The molecule B15 registered a binding signal of 1.19 enrichment R.
Molecule B16 gave a binding signal of 1.85 enrichment R.
The figure for B17 is 4.38 enrichment R; for B18 it is 4.33 enrichment R; for B19 it is 1.97 enrichment R.
B20: the binding signal was 1.72 enrichment R.
With B21 the figure was 0.798 enrichment R.
B22 registered a binding signal of 0.752 enrichment R.
